Among the data in PubChem BioAssay (NCI) are growth values, retold here.

Structures are written as SMILES. About 83,000 compounds went through this panel and 20% of them were active in at least one assay; those are over-represented in the sample as a whole.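 Step 1: grow cells in 96-well plates. Step 2: add test compound at a single concentration. Step 3: incubate 48 h. Step 4: record percent growth.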 Unmarked numbers belong to inactive results. Activity calls are given as the source filed them. How the source made its calls: active means growth percent below 10; inactive means the rest.

Test systems include NCI-H23 lung; NCI-H226 lung; NCI-H322M lung; HOP-62 NSCLC; NCI-H460 lung; HOP-92 NSCLC; NCI-H522 lung; A549/ATCC NSCLC; 786-0 renal; COLO 205 colon; DU-145 prostate; K-562 leukemia; MALME-3M melanoma; MDA-MB-231 breast; RXF 393 renal; SF-268 CNS; SF-295 CNS; SF-539 CNS; UACC-257 melanoma; M14 melanoma.
What all share (assay): NCI-60 one-dose screen, 48 h (100 = growth as untreated, 0 = no growth, -100 = all killed)
Conditions in all cases: 10 µM unless noted

On to `Cc1cc(Nc2cc(N3CCN(C)CC3)nc(/C=C/c3ccccc3)n2)n[nH]1`, for which the growth is 22.3% in the assay with NCI-H23 lung; 17.7% with NCI-H226 lung; 29.5% with NCI-H322M lung; -19.7% (active) in the assay with HOP-62 NSCLC; 5.31% (active) in the assay with NCI-H460 lung; -60.5% (active) with HOP-92 NSCLC. Moreover, the growth in the assay with NCI-H522 lung is -12.4% (active); in the assay with A549/ATCC NSCLC, -25% (active); with 786-0 renal, -94.3% (active); in the assay on COLO 205 colon, -63.2% (active); with DU-145 prostate, 26.9%; in the assay with K-562 leukemia it was -18.8% (active). Besides, the growth in the assay on MALME-3M melanoma is -60.6% (active); with MDA-MB-231 breast, 9.8% (active); in the assay with RXF 393 renal, -86.6% (active); in the assay with SF-268 CNS, -26.1% (active); in the assay with SF-295 CNS it was -17% (active); in the assay on SF-539 CNS it was -79.1% (active). For the same compound, the growth with UACC-257 melanoma was -73.4% (active); in the assay with M14 melanoma, -76.6% (active).
For the compound `CC(=O)Nc1cccc(-n2c(=O)n(C3CC3)c(=O)c3c(Nc4ccc(I)cc4F)n(C)c(=O)c(C)c32)c1`, the growth is 17.1% in the assay with NCI-H23 lung; 49.5% with NCI-H226 lung; 10.9% in the assay on NCI-H322M lung; 19.5% in the assay with HOP-62 NSCLC; 56.1% in the assay with NCI-H460 lung; -27% (active) in the assay on HOP-92 NSCLC. Also, the growth with NCI-H522 lung is 34.6%; in the assay on A549/ATCC NSCLC, 28.4%; in the assay on 786-0 renal, 56.2%; with COLO 205 colon, -12.9% (active); in the assay with DU-145 prostate, 53%; in the assay with K-562 leukemia, 25.5%. Besides, the growth was -0.925% (active) in the assay with MALME-3M melanoma; 18.6% with MDA-MB-231 breast; -15.2% (active) in the assay with RXF 393 renal; 53% in the assay with SF-268 CNS; 82.6% with SF-295 CNS; 41.1% with SF-539 CNS. Besides, the growth with UACC-257 melanoma was -21.9% (active); with M14 melanoma it was 1.71% (active).
As to `CC(=O)C1CC(C)CCC1C(C)C` (stereo not given), the growth in the assay with NCI-H23 lung was 78.7%; in the assay with NCI-H226 lung it was 105%; in the assay with NCI-H322M lung it was 102%; in the assay with HOP-62 NSCLC it was 107%; with NCI-H460 lung it was 98.4%; in the assay with HOP-92 NSCLC, 47.4%. Besides, the growth is 82.8% in the assay with NCI-H522 lung; 106% with A549/ATCC NSCLC; 105% with 786-0 renal; 122% in the assay with COLO 205 colon; 111% with DU-145 prostate; 77% in the assay on K-562 leukemia. In addition, the growth with MALME-3M melanoma is 126%; with MDA-MB-231 breast, 80.2%; in the assay with RXF 393 renal, 107%; in the assay on SF-268 CNS, 105%; in the assay with SF-295 CNS it was 120%; with SF-539 CNS, 102%. In addition, the figures for the growth with UACC-257 melanoma and in the assay on M14 melanoma were 111% and 103%, respectively.
As to `CC[C@H](CO)Nc1nc(NCc2ccccc2)c2ncn(C(C)C)c2n1`, the growth with NCI-H23 lung is 63.5%; in the assay with NCI-H226 lung it was 76%; in the assay with NCI-H322M lung, 61.3%; in the assay with HOP-62 NSCLC it was 48.2%; with NCI-H460 lung, 47.8%; with HOP-92 NSCLC, 65.4%. The growth is 48.8% in the assay on NCI-H522 lung; 56% in the assay on A549/ATCC NSCLC; 57.6% in the assay on 786-0 renal; 47.1% in the assay on COLO 205 colon; 53.9% in the assay with DU-145 prostate; 58.5% in the assay on K-562 leukemia. The growth in the assay on MALME-3M melanoma was 87.4%; in the assay with MDA-MB-231 breast, 75.6%; in the assay with RXF 393 renal, -22.3% (active); with SF-268 CNS it was 70.9%; with SF-295 CNS, 59.8%; in the assay with SF-539 CNS it was 57.2%. The growth in the assay with UACC-257 melanoma is 91.6%; in the assay on M14 melanoma, 71.8%.
Take `CCNC(=O)C#Cc1ccc2c(C(=Nc3ccc(CN(C)C)cc3)c3ccccc3)c(O)[nH]c2c1`: the growth was 14% in the assay with NCI-H23 lung; 38.6% with NCI-H226 lung; 14.4% in the assay on NCI-H322M lung; 4.11% (active) in the assay with HOP-62 NSCLC; 16.5% in the assay on NCI-H460 lung; -66.8% (active) in the assay with HOP-92 NSCLC. The growth in the assay on NCI-H522 lung is 48.9%; in the assay on A549/ATCC NSCLC it was 6.49% (active); in the assay with 786-0 renal, 24.2%; in the assay with COLO 205 colon it was -41% (active); with DU-145 prostate, 44.3%; in the assay with K-562 leukemia, 9.16% (active). For the same compound, the growth in the assay on MALME-3M melanoma was -11.3% (active); in the assay with MDA-MB-231 breast, 3.36% (active); with RXF 393 renal, -33.7% (active); in the assay on SF-268 CNS it was 47.8%; in the assay on SF-295 CNS, 59.8%; with SF-539 CNS it was -6.1% (active). In addition, the figures for the growth in the assay on UACC-257 melanoma and in the assay on M14 melanoma were -36.3% (active) and -33.7% (active), respectively.
Regarding `O=C1NC(=O)C(c2cnc3ccccn23)=C1c1cn2c3c(cc(F)cc13)CN(C(=O)N1CCCCC1)CC2`, the growth in the assay with NCI-H23 lung is 82.1%; in the assay on NCI-H226 lung, 46%; in the assay with NCI-H322M lung it was 72%; in the assay with HOP-62 NSCLC it was 26.1%; in the assay with NCI-H460 lung, 39.1%; in the assay with HOP-92 NSCLC, 83%. For the same compound, the growth is 38.7% in the assay on NCI-H522 lung; 34.8% in the assay with A549/ATCC NSCLC; 31.1% with 786-0 renal; 26.7% in the assay with COLO 205 colon; 68.7% in the assay on DU-145 prostate; 27.9% in the assay with K-562 leukemia. Besides, the growth with MALME-3M melanoma was 64.6%; in the assay on MDA-MB-231 breast it was 70.2%; with RXF 393 renal, 16.6%; with SF-268 CNS it was 64.7%; in the assay on SF-295 CNS, 35.7%; in the assay on SF-539 CNS, 53.8%. Also, the figures for the growth in the assay on UACC-257 melanoma and in the assay on M14 melanoma were 67.1% and 50.7%, respectively.
On to `CN(C)C[C@@H]1CCn2cc(c3ccccc32)C2=C(C(=O)NC2=O)c2cn(c3ccccc23)CCO1`, for which the growth with NCI-H23 lung was -15.7% (active); with NCI-H226 lung, -12.5% (active); with NCI-H322M lung, 32.2%; in the assay on HOP-62 NSCLC, -67.9% (active); with NCI-H460 lung, -70.6% (active); in the assay on HOP-92 NSCLC it was 46.1%. Also, the growth was -23.1% (active) in the assay with NCI-H522 lung; -12.4% (active) in the assay on A549/ATCC NSCLC; -69.9% (active) in the assay with 786-0 renal; -53.8% (active) with COLO 205 colon; 13.2% with DU-145 prostate; -58.7% (active) in the assay with K-562 leukemia. Further, the growth is -70.5% (active) with MALME-3M melanoma; -35.8% (active) with MDA-MB-231 breast; -72.9% (active) in the assay with RXF 393 renal; 36.6% in the assay on SF-268 CNS; 21% with SF-295 CNS; -93.2% (active) in the assay with SF-539 CNS. For the same compound, the figures for the growth in the assay with UACC-257 melanoma and in the assay with M14 melanoma were -20.1% (active) and 3.4% (active), respectively.
With `COc1ccc(-c2cc3c(C)nc(N)nc3n(C3CCC(OCCO)CC3)c2=O)cn1` (stereo not given), the growth was 15% in the assay on NCI-H23 lung; -0.55% (active) in the assay with NCI-H226 lung; -36.4% (active) in the assay on NCI-H322M lung; -21.9% (active) in the assay on HOP-62 NSCLC; 6.78% (active) with NCI-H460 lung; -32.2% (active) in the assay with HOP-92 NSCLC. Moreover, the growth in the assay on NCI-H522 lung is -1.92% (active); in the assay with A549/ATCC NSCLC it was -38.4% (active); in the assay with 786-0 renal it was -24.1% (active); in the assay on COLO 205 colon, -61.1% (active); with DU-145 prostate, 7.64% (active); with K-562 leukemia it was 24%. Further, the growth with MALME-3M melanoma was -34% (active); with MDA-MB-231 breast it was 5.08% (active); in the assay on RXF 393 renal it was -50.9% (active); in the assay on SF-268 CNS, 4.36% (active); with SF-295 CNS it was -57.7% (active); in the assay with SF-539 CNS, -62.4% (active). Moreover, the growth is -35.9% (active) in the assay with UACC-257 melanoma and 0.206% (active) with M14 melanoma.
